The assay can be described thus: chemical genetic growth profiling, strain panel (AID 1159580).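 Note: tested at 20 µM; growth read once vehicle control cultures reached saturation at 30 °C; 1 = growth at the plate median or of vehicle wells.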 To be noted: S. cerevisiae deletion strains, growth OD.
The mark [1] stands for this setting: locus YAL040C, strain CLN3, stronger effect = lower value.
Where [2] appears, read: locus YCL061C, strain MRC1 (second series), stronger effect = lower value.
Where [3] appears, read: locus YDR150W, strain NUM1, stronger effect = lower value.
Where [4] appears, read: locus YDR363W, strain ESC2, stronger effect = lower value.
Where [5] appears, read: locus YER002W, strain NOP16, stronger effect = lower value.
Where [6] appears, read: locus YGR229C, strain SMI1, stronger effect = lower value.
Where [7] appears, read: locus YNL128W, strain TEP1, stronger effect = lower value.
The mark [8] stands for this setting: locus YNL175C, strain NOP13, stronger effect = lower value.
Where [9] appears, read: locus YNL197C, strain WHI3, stronger effect = lower value.
The mark [10] stands for this setting: locus YOR083W, strain WHI5 (second series), stronger effect = lower value.

The campaign covered roughly 5,500 compounds. About 2,000 (36%) were called active. Inconclusive results (about 18%) are left out. This is one part of the list. A number with no mark means an inactive call. Cut-off read from the data, not from the text of the source: active = normalized growth mostly below about 0.91 (no sharp cut-off); inconclusive = no clear call, values can overlap the other calls; inactive = mostly above about 0.92.

With `CC(C)(C)c1ccc(C(O)CCCN2CCC(C(O)(c3ccccc3)c3ccccc3)CC2)cc1` (stereo unspecified), the normalized growth is, setting by setting: (locus YAL013W, strain DEP1, stronger effect = lower value) 0.984; under setting [1], 0.991; under setting [2], 1; under setting [3], 1.01; under setting [4], 1; under setting [5], 1.22 [resistant] (active). The normalized growth is 0.936 under setting [6]; 0.952 (locus YHR030C, strain SLT2, stronger effect = lower value); 0.941 (locus YHR079C, strain IRE1, stronger effect = lower value); 0.973 (locus YJL095W, strain BCK1, stronger effect = lower value); 0.972 (locus YJR066W, strain TOR1, stronger effect = lower value); 0.978 (locus YLR113W, strain HOG1, stronger effect = lower value). In addition, the normalized growth is, setting by setting: (locus YMR307W, strain GAS1, stronger effect = lower value) 1.01; under setting [7], 1.09; (locus YNL153C, strain GIM3, stronger effect = lower value) 1.01; under setting [8], 1.25 [resistant] (active); (locus YNL183C, strain NPR1, stronger effect = lower value) 0.936; under setting [9], 1.15 [resistant] (active). The normalized growth was 1.05 under setting [10]; 0.966 (locus YOR231W, strain MKK1, stronger effect = lower value); 0.978 (locus YPL055C, strain LGE1, stronger effect = lower value); 0.955 (locus YPL256C, strain CLN2, stronger effect = lower value).

For `CN1[C@@H](CC(=O)c2ccccc2)CCC[C@H]1C[C@H](O)c1ccccc1`, the normalized growth is, setting by setting: under setting [1], 1.01; under setting [2], 1.01; under setting [3], 1.01; under setting [4], 0.984; under setting [5], 1; under setting [6], 0.99. Further, the normalized growth by setting is: (locus YJR075W, strain HOC1, stronger effect = lower value) 1.01; (locus YMR263W, strain SAP30, stronger effect = lower value) 1.01; under setting [7], 1; under setting [8], 1.02; under setting [9], 1.01; (locus YNL224C, strain SQS1, stronger effect = lower value) 1. Besides, the normalized growth was 1.02 under setting [10] and 1.01 (locus YPL241C, strain CIN2, stronger effect = lower value).

The values above are taken from PubChem BioAssay AID1159580 (chemical genetic matrix, 2015).
